Assay outcomes as filed in PubChem.
Most compounds without a hit are left out; they make up all but 2.9% or so of the library.
PAFAH1B2 inh: PAFAH1B2 enzyme inhibitors, primary screen, biochemical, fluorescence polarization, human | Platelet-activating factor acetylhydrolase IB subunit alpha2 (Homo sapiens), P68402 | recombinant PAFAH1B2, FP-rhodamine activity probe | inhibition, % at 3.39 µM | 340,000 tested, 1.2% active;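 active = inhibition above the mean of all tested compounds plus 3 SD, cut at about 24% in these data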;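 also: 0% = enzyme with DMSO and 100% = wells lacking PAFAH1B2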
Target sequence (P68402 whole entry, looked up): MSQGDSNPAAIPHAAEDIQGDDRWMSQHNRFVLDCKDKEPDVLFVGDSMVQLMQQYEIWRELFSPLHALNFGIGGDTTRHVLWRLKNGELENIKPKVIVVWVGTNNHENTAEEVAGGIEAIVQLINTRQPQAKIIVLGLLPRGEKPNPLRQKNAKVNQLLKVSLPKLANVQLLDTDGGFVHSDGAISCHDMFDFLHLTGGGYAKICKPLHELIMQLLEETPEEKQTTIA
Fam108B counter: mouse Fam108B serine hydrolase inhibitors, primary screen, counter-screen for RBBP9 inhibitor project, biochemical, fluorescence polarization. recombinant Fam108B, FP-Rh probe fluorescence polarization. inhibition, % at 9.51 µM. 300,000 tested, 0.33% active;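 active = inhibition above the screen mean inhibition plus 3 SD, computed separately per campaign, cut at about 18% in these data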;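 also: inhibitors lower polarization as less probe binds the enzyme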
PAFAH1B3 inh: PAFAH1B3 enzyme inhibitors, primary screen, biochemical, fluorescence polarization, human | Platelet-activating factor acetylhydrolase IB subunit alpha1 (Homo sapiens), Q15102 | recombinant PAFAH1B3, FP-rhodamine probe | inhibition, % at 3.39 µM | 340,000 tested, 0.28% active;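 active = inhibition above the screen-wide average of all tested compounds plus 3 SD, cut at about 25% in these data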;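 also: 0% = enzyme with DMSO only and 100% = wells lacking PAFAH1B3 protein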
pPAFAH FP inh: pPAFAH enzyme inhibitors, primary screen, biochemical, fluorescence polarization, human; Platelet-activating factor acetylhydrolase (Homo sapiens), Q13093; recombinant pPAFAH, FP-rhodamine probe fluorescence polarization; inhibition, % at 3.39 µM; 330,000 tested, 1.5% active; AID 463082, 2010;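 active = inhibition above the mean inhibition across the screen plus 3 SD, cut at about 25% in these data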;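 also: inhibitors block binding of the rhodamine activity-based probe so polarization drops; 0% = enzyme with DMSO and 100% = wells lacking pPAFAH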
Target sequence (Q13093 whole entry, looked up): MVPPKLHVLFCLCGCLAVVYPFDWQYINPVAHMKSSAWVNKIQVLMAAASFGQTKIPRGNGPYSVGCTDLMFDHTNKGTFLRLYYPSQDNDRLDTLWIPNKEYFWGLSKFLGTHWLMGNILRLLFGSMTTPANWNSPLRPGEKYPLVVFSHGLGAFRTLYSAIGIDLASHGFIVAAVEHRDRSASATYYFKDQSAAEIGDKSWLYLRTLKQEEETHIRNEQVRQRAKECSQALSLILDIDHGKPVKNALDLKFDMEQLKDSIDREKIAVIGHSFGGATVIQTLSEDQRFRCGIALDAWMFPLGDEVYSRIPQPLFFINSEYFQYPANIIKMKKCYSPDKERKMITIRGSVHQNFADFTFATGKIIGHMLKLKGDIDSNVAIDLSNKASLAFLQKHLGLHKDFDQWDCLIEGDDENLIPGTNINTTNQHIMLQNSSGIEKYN
PME-1 inh: PME-1 inhibitors via competitive probe labeling, primary screen, biochemical, fluorescence polarization, FP-Rh probe, HTS; recombinant PME-1; 320,000 tested, 0.53% active; inhibition, % at 5.9 µM; AID 2130, 2009; Protein phosphatase methylesterase 1 (Homo sapiens), Q9Y570;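 active = inhibition above the campaign mean of all compounds plus 3 SD, cut at about 26% in these data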;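 also: competitive labeling of PME-1 active site by serine hydrolase directed probe; 0% = PME-1 with DMSO and 100% = wells lacking PME-1 enzyme; inhibitors block probe labeling so polarization falls and inhibition rises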
PAFAH2 FP inh: PAFAH2 enzyme inhibitors, primary screen, biochemical, fluorescence polarization, human | Platelet-activating factor acetylhydrolase 2, cytoplasmic (Homo sapiens), Q99487 | 340,000 tested, 0.99% active | recombinant PAFAH2, FP-rhodamine activity probe | inhibition, % at 3.39 µM;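 active = inhibition above the mean over all tested compounds plus 3 SD, cut at about 30% in these data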;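 also: inhibitors block probe labeling of enzyme so polarization drops; 0% = enzyme with DMSO and 100% = wells lacking PAFAH2 protein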
Starred values were filed as active, the others as inactive; . = no result given.

SMILES	PAFAH1B2 inh	Fam108B counter	PAFAH1B3 inh	pPAFAH FP inh	PME-1 inh	PAFAH2 FP inh
O=C(NCC1CCCO1)c1ccc([N+](=O)[O-])s1 (stereo not given)	5.3	2.8	12.4	0.4	-2.4	3.6
CCN(CC)C(=O)c1csc(Nc2cccc3ccccc23)n1	4.0	0.8	8.7	10.9	37.3*	4.9
NC(=O)N/N=C/c1ccc(N2CCOCC2)s1	0.6	0.6	-10.5	1.1	3.8	-3.4
Cc1nc2c(C(=O)NCCC3=CCCCC3)c[nH]n2c(=O)c1Cl	11.7	7.0	15.1	28.4*	3.6	9.1
COc1ccc(C2=NN(c3ccc(C(=O)O)cc3)C(c3ccc(OC)c(OC)c3)C2)cc1 (stereo not given)	7.6	0.4	17.9	26.9*	3.9	14.3
O=C(COC(=O)C1CCC1)NCc1ccccc1	3.0	-0.1	-6.2	8.1	-3.8	6.4
CN1C(=O)C(C)(C)c2cc(S(=O)(=O)NCCc3ccc(Cl)cc3)ccc21	24.3*	0.4	2.7	29.8*	-2.4	5.3
Cc1ccc(NC(=O)CSc2nc3ccccc3c(=O)n2CCCC(=O)NCCCN2CCOCC2)cc1C	-0.9	2.2	1.4	1.6	-2.1	-9.8
O=C(O)c1ccccc1/C=N/Nc1ccc(S(=O)(=O)N2CCCC2)cc1[N+](=O)[O-]	12.0	4.6	7.8	8.9	10.9	-6.1
O=C1[C@H](Cc2ccccc2)NCC=CC[C@H](c2ccc(Cl)cc2)N1Cc1ccccc1	27.4*	.	1.8	.	.	-4.8
O=C(NCc1ccccc1)C12CC3CC(CC(Br)(C3)C1)C2	34.7*	0.7	12.9	5.9	-2.5	-9.8
Cc1ccc(NC(=O)c2cc(-c3ccco3)nc3ccccc23)cc1S(=O)(=O)N1CCOCC1	-6.3	12.9	-0.3	26.8*	-2.2	-7.5
CC(=O)Nc1ccc(NC(=O)C(C)c2cccc(C(=O)c3ccccc3)c2)cc1 (stereo not given)	3.2	2.9	6.3	29.8*	8.3	-5.3
CCc1ccc2[nH]c(O)c(N=NC3=NC(=O)CS3)c2c1	34.4*	17.0	8.9	24.0	31.6*	-4.5
CC1CCC(NC(=O)CN2C(=O)NC3(CCCCCC3)C2=O)CC1 (stereo not given)	2.0	.	4.2	-3.3	-0.7	0.9
Cc1ccc(SCCNC(=O)c2ccc([N+](=O)[O-])c(C)c2)cc1	28.1*	-3.0	12.0	-6.1	-9.4	5.3
Cc1ccc(NS(=O)(=O)c2ccc3c(c2)oc(=O)n3C)cc1F	5.1	2.5	0.6	30.8*	0.9	8.1
O=C1NC(=O)/C(=C/c2ccccc2Oc2ccc(Cl)cc2)S1	28.4*	-5.1	-0.1	13.5	-15.1	0.4
Cc1cccc(N2C(S)=C(C#N)C(=O)NC2c2cccs2)c1 (stereo not given)	29.9*	4.1	6.6	2.2	7.0	3.0
COc1ccc(/C=N/Nc2nc3ccccc3o2)cc1O	-5.8	0.6	4.1	4.0	48.1*	15.7
CN(C(=O)c1cccc(NC(=O)Cc2cccc(NC(=O)C3CCN(C(=O)C4CCCCC4)CC3)c2)c1)C1CC1	4.2	.	6.5	.	.	3.1
O=C(O)CN1C(=O)/C(=C\c2cccc(OCc3ccc(Cl)cc3Cl)c2)SC1=S	25.5*	.	1.4	.	.	24.6
CCCn1c(C(C)Nc2nc(-c3cc(Cl)c(N)c(Cl)c3)cs2)nc2cc(Cl)c(N3CCCCC3)cc21 (stereo not given)	3.9	4.6	9.1	5.7	4.3	-5.3
Cc1ccc(C(c2nnnn2Cc2ccccc2)N2CCN(Cc3ccccc3)CC2)cc1 (stereo not given)	30.9*	1.4	1.4	-1.6	1.0	-0.1
O=C(NCCc1c[nH]c2ccccc12)C(=O)c1c[nH]c2ccccc12	5.1	1.1	-1.1	10.0	4.7	-6.4
SMILES	PAFAH1B2 inh	Fam108B counter	PAFAH1B3 inh	pPAFAH FP inh	PME-1 inh	PAFAH2 FP inh
Cc1ccc(NC(=O)c2cc(S(=O)(=O)N(C)C)ccc2N2CCCC2)cc1S(=O)(=O)N(C)C	6.8	-2.7	8.8	4.4	-7.3	4.5
O=[N+]([O-])c1cc(CN2CCC(O)CC2)ccc1Cl	4.6	0.0	3.3	-6.3	-1.6	-0.6
Nc1ccc(N=Nc2ccccc2)c2cccnc12	4.4	14.8	13.4	27.9*	24.5	8.7
CC(NC(=O)CSc1n[nH]c(=O)[nH]c1=O)C1CC2CCC1C2 (stereo not given)	26.9*	-4.4	4.7	0.2	-3.6	-3.0
CCOC(=O)c1cnc2ccc(C)cc2c1N(C)Cc1ccccc1	3.8	6.2	-4.3	25.4*	-14.0	-6.3
CC(=O)N1CCN(C(=O)c2ccccc2NS(=O)(=O)c2ccc(F)cc2)CC1	2.9	.	12.3	2.5	-0.5	2.2
CCN(CC)c1ccc(C(=O)OCC(=O)Nc2cc3oc4ccccc4c3cc2OC)cc1	0.8	-2.1	-2.1	-6.8	-0.7	2.6
Cc1cc(C)nc(SCC(=O)c2cc3ccccc3oc2=O)n1	1.8	3.0	4.0	3.3	2.1	-1.2
CCCCC(CC(O)COCCC)C(=O)NN (stereo not given)	0.3	-1.8	8.9	-4.0	3.3	0.6
CC1CCN(S(=O)(=O)c2ccc(Br)s2)CC1	28.7*	-1.8	-0.6	-1.4	2.4	-7.2
O=C(Nc1nnc(SCc2ccc(F)cc2)s1)C1CC(=O)N(c2ccc3c(c2)OCCO3)C1 (stereo not given)	3.6	-2.2	-3.1	26.0*	4.1	0.0
CCCc1cc(=O)oc2c3c(c4c(c12)OC(C)(C)C=C4)OC(C)C(C)C3O (stereo not given)	4.0	-9.5	-3.6	30.6*	2.5	11.6
CCC(C(=O)c1ccc2ncccc2c1)c1ccccc1 (stereo not given)	25.3*	-3.4	9.6	1.5	1.4	9.7
O=C(CCNC(=O)c1ccc(Cl)cc1)NCc1cccc(C(F)(F)F)c1	25.3*	1.7	2.6	18.9	-4.8	1.9
CCCSc1nsc(NC(=O)CCC)n1	8.8	-1.9	-1.5	30.9*	-1.0	-5.4
O=C(Nc1nnc(SCc2c(Cl)cccc2Cl)s1)C1CC(=O)N(c2ccc3c(c2)OCCO3)C1 (stereo not given)	-1.4	-7.8	3.3	31.7*	-1.5	21.1
CCC1CN(C(=O)N2CCC(C(=O)NCCc3ccccc3)CC2)c2ccccc2O1 (stereo not given)	-2.1	1.3	9.3	5.6	-6.8	0.3
Cc1cc(=O)[nH]c(SCC(=O)N2CC3(C)CC2CC(C)(C)C3)n1 (stereo not given)	16.1	.	-3.2	2.6	.	28.7
CCC(=O)Nc1ccccc1C(=O)N1CCOCC1	3.5	-3.3	8.3	5.8	0.1	1.7
CC1(C)CC2CC(C)(CN2S(=O)(=O)c2cccc(C(N)=O)c2)C1 (stereo not given)	29.3*	.	4.7	0.5	-5.1	-2.3
CCCCN(C)C1=CC2=CC(=C(C#N)C#N)CCC2CC1 (stereo not given)	9.4	6.0	16.1	17.1	41.6*	14.6
Cc1cc(C)cc(NS(=O)(=O)c2cc3[nH]c(=O)c(=O)[nH]c3cc2C)c1	4.8	-5.3	-0.4	-3.0	1.3	-1.1
